Results on 40 compounds are retold here after PubChem BioAssay (NCI).

The structures appear in SMILES notation. This is part of a sample that, as a whole, favours compounds with a hit. Of some 83,000 tested, about 20% had one in any assay.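 Growth was measured after 48 h exposure to one concentration of compound in 96-well plates. Values under 10 count as active.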 Unmarked numbers belong to inactive results. Active and inactive are the calls of the source.

The experiment concerns NCI-H322M lung. Put plainly: NCI-60 one-dose screen, 48 h (100 = growth as untreated, 0 = no growth, -100 = all killed). The conditions noted are these: 10 µM unless noted. As for the experimental part:
Growth inhibition of the NCI-H322M human Non-Small Cell Lung tumor cell line is measured as a screen for anti-cancer activity. Cells are grown in 96 well plates and exposed to the test compound for 48 hours. Compounds are tested at a single concentration, which is 10^-5 M for most compounds. The reported endpoint is percent growth (GI% or GIPRCNT), where numbers from 0 - 100% represent growth inhibition, and numbers from -100% - 0 represent cell death. For example, a value of 40 represents 60% growth inhibition. A value of 0 means no net growth occurred over the course of the experiment. A value of -40 indicates 40% of cells at the beginning of the experiment died by the end of the experiment. A value of -100 means all cells are dead at the end of the experiment.
NCI-60 Human Tumor Cell Lines Screen was performed using the standard one-dose NCI protocol, which is described in more detail at https://dtp.cancer.gov/discovery_development/nci-60/default.htm.
Compounds with GIPRCNT values below 10 were considered active. Activity score was based on GIPRCNT using the following formula: […]
Score is 0 for GIPRCNT values of 100 or above, 50 for GIPRCNT values of 0, and 100 for GIPRCNT values of -100.
Regarding `COc1ccc(-c2n[nH]c(=O)c3nc(NC(=S)Nc4ccc(Oc5ccccc5)cc4)sc23)cc1`, the growth is 101%. Regarding `COc1ccc(C#Cc2ccc(=O)oc2-c2cc(OC)c(OC)c(OC)c2)cc1O`, the growth is 49.7%. The same measure for `COc1ccc(/C=C(/c2ccccc2)[N+](=O)[O-])c(OC)c1`: 46.1%; for `N#Cc1cncc(-c2ccc3ncnc(Nc4cccc(Cl)c4)c3c2)c1`: 28.7%. Next, `NC(=O)c1cccc([C@@H]2O[C@H](CO)[C@@H](O)[C@H]2O)c1`: 87%; `C/C(Cc1ccc(Cl)cc1)=C(\c1ccc(OCCCN(C)C)cc1)c1ccc(OC(=O)Cc2ccccc2)cc1`: 105%. The same measure for `CCC1S/C(=N\N=C(\C)c2cc3cc(Cl)ccc3o2)N(c2ccccc2)C1=O` (stereo not given): 82.4%; for `Cc1c(CN)cc(-c2ccc(Cl)cc2)n1-c1ccccc1`: 88.4%; for `COc1cc(NC(=O)c2cncnc2Nc2ccc3c(ccn3Cc3ccccn3)c2)cc(OC)c1`: 76.4%. `O=C(/C=C/c1ccc(Oc2ccc(Br)cc2)cc1)c1ccc(Br)cc1`: the growth is 95.3%. With `COc1ccc(C2=NN(C(C)=O)C(c3cn(-c4ccccc4)nc3-c3ccc(Cl)cc3)C2)cc1` (stereo not given), the growth was 47.8%. As to `C=C1C(=O)O[C@H]2[C@H]1CC/C(Cn1cc(CCC)nn1)=C\CC[C@@]1(C)O[C@@H]21`, the growth was 90.2%. Next, `COc1cccc(NCc2nnc(Nc3ccc(Cl)cc3)c3ccccc23)c1`: 3.32% (active). For `Cc1cn(-c2cc(NC(=O)c3cncc(C#Cc4c(N)ncc5ccc(F)cc45)c3)cc(C(F)(F)F)c2)cn1`, the growth was 65.7%.

Regarding `Fc1ccc(Cn2cc(CSc3nc4ccccc4o3)nn2)cc1`, the growth is 91.9%.

In the case of `FC(F)(F)c1ccc(Cn2cc(CSc3nc4ccccc4s3)nn2)cc1`, the growth is 94.4%.

As to `COc1cc(/C=C/C(=O)/C=C(O)/C=C/c2ccc(OC(=O)C34CC5CC(CC(C5)C3)C4)c(OC)c2)ccc1OC(=O)C12CC3CC(CC(C3)C1)C2`, the growth was 102%. Next, `CC1(C)OB(O)c2cc(-c3nc4ccc5[nH]ncc5c4c4c3CCCC4)ccc21`: 57%; `CCN1C(=O)N(CC)C2C1NN=c1s/c(=C3\C(=O)N(CC(C)C)c4ccccc43)c(=O)n12` (stereo not given): 58.1%. With `CN(Cc1cc(Br)cc(Br)c1O)Cc1cc(Br)cc(Br)c1O`, the growth is 26.4%.

For the compound `COc1ccc(-c2nc3c(N)c(CO)cnc3s2)cc1`, the growth is 76%.

Regarding `N=C(N)c1ccc(-c2ccc(-c3ccccc3)s2)cc1`, the growth was 49.2%. For the compound `COc1ccc2c(c1)CCc1[nH]nc(-c3cc(OC)c(OC)c(OC)c3)c1-2`, the growth is 47%. As for `COc1cc(/C=N/Nc2ccc(Br)cc2)cc(OC)c1OC`, the growth is 66.3%. With `NC(N)=NS(=O)(=O)c1ccc(NC2=C(I)C(=O)c3ncccc3C2=O)cc1`, the growth was 109%. Take `CN(Cc1cnc2nc(N)nc(N)c2n1)c1ccc(C(=O)NC(CCC(=O)O)C(=O)O)cc1Br` (stereo not given): the growth is 69.6%.

Turning to `NNCCc1ccc(NC(=O)CCCc2ccc(C(=O)Nc3ccccc3N)cc2)cc1`, the growth is 87%.

In the case of `O=C1c2ccccc2C(=O)c2c1cc1c(c2[N+](=O)[O-])OCO1`, the growth is 46.9%. Take `COC(=O)c1c2c(n3ccccc13)C(=O)c1ccccc1C2=O`: the growth is 23.5%. With `CN1C(=O)/C(=C2\SC(=Nc3ccccc3)N(Nc3ccccc3)C2=O)c2ccccc21`, the growth was 95.4%. As for `Cc1cc2c(cc1C)N(C(=O)CCl)CC(=O)N2`, the growth was 95%. Regarding `COc1ccc(/C=C(/C(=O)n2cnnn2)c2cc(OC)c(OC)c(OC)c2)cc1`, the growth was 50.8%. Next, `Cc1nc2sc(C(=O)Nc3cccc(Br)c3C)c(N)c2cc1C(O)c1ccccc1` (stereo not given): 42.2%; `COc1ccc(C[n+]2c3ccccc3n3c4ccc(N)cc4ccc32)c(OC)c1OC`: 102%; `C=C1CC[C@@H]2C(C)(C)[C@@H](O)CC[C@@]2(C)[C@@H]1COc1ccc2ccc(=O)oc2c1`: 109%. With `COc1cc(OC)c(C(=O)C(CN(C)C)CN(C)C)cc1OC`, the growth is 108%.

Turning to `COc1cc(-c2nc3cc(Cl)c(Cl)cc3[nH]2)ccc1OCC(=O)N=Nc1c(O)[nH]c2ccc(Cl)cc12`, the growth is 35.2%.

As to `Nc1nc(N)c2c(n1)NC(c1ccc(Cl)cc1)C1CCc3ccccc3C1=N2` (stereo not given), the growth was 71.7%. As to `COc1cc(OC)c(/C=C/C(=O)c2c(O)cc(OC)c(C3CCN(C)CC3)c2OC)c(OC)c1`, the growth is -15.8% (active).

For `O=C1c2ccccc2C(=O)C1c1ccc(Br)cc1`, the growth is 122%.
